D2 PAM-1: HTS Assay for Positive Allosteric Modulators of the Human D2 Dopamine Receptor: Primary Screen for Potentiators | potentiation, % at 10 µM | HEK293 T-REx D2, calcium flux, EC20 dopamine potentiation | 0.34% of 340,000 active;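 active = potentiation over 3 SD above the plate norm, cut at about 30% in these data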
Target sequence (P14416 whole entry, looked up): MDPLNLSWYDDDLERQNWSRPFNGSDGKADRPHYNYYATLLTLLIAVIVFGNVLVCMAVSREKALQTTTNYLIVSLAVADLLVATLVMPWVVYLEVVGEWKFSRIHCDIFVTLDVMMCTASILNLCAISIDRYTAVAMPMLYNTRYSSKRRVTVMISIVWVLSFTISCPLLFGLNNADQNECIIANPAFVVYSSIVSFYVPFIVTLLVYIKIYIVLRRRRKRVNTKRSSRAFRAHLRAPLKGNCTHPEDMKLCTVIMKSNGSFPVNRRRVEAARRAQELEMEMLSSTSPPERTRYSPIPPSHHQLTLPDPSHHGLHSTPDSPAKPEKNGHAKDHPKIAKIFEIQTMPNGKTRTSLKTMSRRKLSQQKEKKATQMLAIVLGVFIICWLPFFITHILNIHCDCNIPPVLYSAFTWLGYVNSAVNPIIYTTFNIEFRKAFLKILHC
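Potentiation of an EC20 dopamine calcium response measured kinetically over 180 s, after a preceding 180 s compound-only read flagging agonists. Cells: inducible Hek293 Trex D2 line, 4000/well, cultured overnight at 30 C before dye loading.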
D2 PAM-2: Beta-Arrestin HTS for Positive Allosteric Modulators of the Human D2 Dopamine Receptor: Potentiators; D(2) dopamine receptor (Homo sapiens), P14416; 0.23% of 360,000 active; potentiation, % (concentration not given with the values); AID 624464, 2012; DiscoveRx D2 beta-arrestin cells, luminescence, 90 min; 100% = 57 uM dopamine signal; in the data active = potentiation above about 50%
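D2 cells co-treated with compound plus 50 nM dopamine (EC20) for 90 min at 37 deg C to detect potentiation. Beta-arrestin recruitment was read as enzyme-fragment luminescence after 1 h at ambient temperature. Full response was set by 57 uM dopamine.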
D2 antagonist: HTS Assay for Allosteric Antagonists of the Human D2 Dopamine Receptor: Primary Screen for Antagonists; D(2) dopamine receptor (Homo sapiens), P14416; 2% of 340,000 active; AID 485344, 2010; HEK293 TREx D2 cells, calcium flux, dopamine EC80; inhibition, % at 10 µM; in the data active = inhibition above about 30%; inactive = below that, where a call was filed
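Read-out: kinetic calcium fluorescence (1 cycle/s) in inducible HEK293 T-REx D2 cells after an EC80 dopamine addition that followed 180 s compound preincubation. Loss of the dopamine response indicates antagonism.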
D2 ag-1: Beta-Arrestin HTS for Positive Allosteric Modulators of the Human D2 Dopamine Receptor: Agonists. D(2) dopamine receptor (Homo sapiens), P14416. DiscoveRx PathHunter D2 beta-arrestin, luminescence, 90 min; 100% = 57 uM dopamine signal. activation, % (test concentration not listed). 0.084% of 360,000 active. AID 624465, 2012; in the data active = activation above about 40%
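Agonist mode: compounds alone added to overnight-plated D2 PathHunter cells for 90 min at 37 C, with 57 uM final dopamine (EC100) defining full response. Beta-arrestin recruitment detected by chemiluminescent reagent, read after 1 h at ambient temperature.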
D2 ag-2: HTS Assay for Allosteric Agonists of the Human D2 Dopamine Receptor: Primary Screen for Agonists. D(2) dopamine receptor (Homo sapiens), P14416. HEK293 T-REx D2 cells, calcium flux agonist mode. 0.53% of 340,000 active. activation, % at 2 µM;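 active = activation over 3 SD above normal in the single-dose calcium agonist read, cut at about 30% in these data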
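Agonism is scored from calcium flux in a force-coupled, inducible HEK293 cell line expressing D2, read kinetically for 180 s after compound addition against dopamine controls.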
Hits are given with their value; n = inactive; x = no result shown. This is a sample that favours compounds with a hit; in the whole collection about 2.4% have one here.

SMILES	D2 PAM-1	D2 PAM-2	D2 antagonist	D2 ag-1	D2 ag-2
Cn1c(=O)cc(SCC(=O)Nc2cccc(C#N)c2)c2ccc(Cl)cc21	n	x	x	x	n
NS(=O)(=O)c1ccc(CCNC(=O)C2CCN(S(=O)(=O)c3ccccc3)CC2)cc1	n	n	n	n	n
CCN(CC)S(=O)(=O)c1ccc(NC2CCN(Cc3ccccc3)CC2)nc1	n	n	36.3	n	n
O=C(CCn1c(=O)c2cccn2c2ccccc21)Nc1ccc(F)cc1	n	n	61	n	n
S=c1[nH]nc(C2CCCCC2)n1/N=C/c1ccc(Br)cc1	n	n	36	n	n
O=C(Nc1ccccc1)/C(=C/c1ccccc1)NC(=O)c1ccco1	n	n	30	n	n
CN(C)/C=C1\Oc2ccc3ccccc3c2C1=O	n	n	n	n	n
CCC(C)[C@H](NC(=O)NC1CCN(Cc2ccccc2)CC1)C(=O)OC (stereo not given in full)	n	n	56.6	n	n
CC(=O)c1cccc(NC(=S)N2CCN(c3ccccn3)CC2)c1	n	n	n	n	40
Cc1ccc(OCCSc2nc3ccccc3n2CC(=O)NC(C)C)cc1	n	x	x	x	n
Cc1ccc(C)c(NC(=O)Cn2cc(S(=O)(=O)c3ccc(F)cc3)c(=O)c3cc(F)ccc32)c1	n	x	x	x	n
COc1ccccc1N1CCN(C2CCCN(C(=O)c3ccoc3C)C2)CC1 (stereo not given)	n	n	31	n	n
COc1ccc(CNC(=O)c2cc(S(=O)(=O)N3CCCCC3)ccc2Cl)cc1OC	x	n	x	n	x
CCOc1ccccc1NC(=O)CSc1nncc2ccccc12	35	n	n	n	n
COc1cccc(C(=O)C2CCCN(Cc3cccc(-n4cccn4)c3)C2)c1 (stereo not given)	n	n	31.7	n	n
CCCCNC(=O)c1nn(-c2ccc(C)cc2)c(=O)c2c1c1ccccc1n2C	n	x	x	x	n
CN=c1scc(-c2ccccc2F)n1/N=C/c1ccc(O)c(O)c1O	n	173	n	180	n
Cc1ccc(S(=O)(=O)N2CCN(CC(=O)N3CCOCC3)CC2)cc1	n	n	n	n	n
Cc1ccc(C)c(NC(=O)CCN2C(=O)c3ccccc3Sc3ncccc32)c1	n	x	x	x	n
COc1ccc(Cl)cc1-c1cc(C(=O)Nc2ccc(Br)cc2)[nH]n1	x	n	x	n	x
COc1ccccc1/C=C/C(=O)NCCC1=CCCCC1	n	n	35	n	n
CCOc1ccccc1NC(=O)CN1C=NS(=O)(=O)c2ccccc21	n	x	x	x	n
CCCOc1ccc(C(=O)NC(=S)NNC(=O)c2c(-c3ccccc3)noc2C)cc1	n	n	n	n	70
Cc1ccc(-c2cc(C(=O)Nc3cc([N+](=O)[O-])ccc3C)no2)cc1F	n	x	x	x	n
Cc1ccc(/C=N/Nc2ccc(Cl)c(C(=O)O)c2)s1	n	51.3	n	n	n
SMILES	D2 PAM-1	D2 PAM-2	D2 antagonist	D2 ag-1	D2 ag-2
CC1CCC2C(=O)N(c3cccc(C(=O)Nc4ccccc4Cl)c3)C(=O)C2C1 (stereo not given)	n	n	n	n	n
COc1ccc(Cc2nnc(NC(=O)c3c(-c4ccccc4)noc3C)s2)cc1OC	n	x	n	x	n
COC(=O)c1ccccc1NC(=O)CN1CCc2ccccc2C1	n	n	n	n	n
Cc1ccccc1NC(=O)CC1SCCNC1=O (stereo not given)	n	n	45.0	n	n
Nc1nnc(CC(=O)N/N=C/c2cccc(OCCOc3ccccc3)c2)s1	n	n	30.5	n	n
O=C(c1ccc(Cl)cc1)c1ccccc1C(=O)N1CCOCC1	n	n	n	n	n
CCc1ccc(N2CC(C(=O)OCC(=O)Nc3ccc(C(C)=O)cc3)CC2=O)cc1 (stereo not given)	n	n	n	n	n
CCN(c1ccccc1)S(=O)(=O)c1ccc(F)cc1	n	n	n	n	n
COc1ccccc1-c1cnc2c(c1)C(=O)N([C@@H](C)CO)C[C@@H](C)[C@H](CN(C)C(=O)c1cccnc1)O2	x	n	x	n	x
CCOc1ccc(S(=O)(=O)N2CCC(C(=O)OC(C)C(=O)N(C)C3CCCCC3)CC2)cc1 (stereo not given)	n	n	n	n	n
COc1cccc(-n2c(=O)c3sccc3n(CC(=O)NC3CCCCC3)c2=O)c1	n	n	30.5	n	n
COc1ccccc1CCNC(=O)C(=O)NCC(c1cccnc1)N1CCN(c2ccccc2)CC1 (stereo not given)	n	x	x	x	n
O=C(c1ccc(F)cc1)C1CCN(C(=S)Nc2ccc(F)cc2)CC1	n	n	47	n	n
Cc1ccc(S(=O)(=O)Nc2cc3c(C(=O)Nc4ccccc4)c(C)oc3c3ccccc23)cc1	n	83.9	n	n	n
Cc1ccsc1C1NC(=O)c2ccccc2N1 (stereo not given)	32.6	n	n	n	n
O=C(/C=C/c1ccc2c(c1)OCO2)NCCSCc1c(Cl)cccc1Cl	n	n	33.8	n	n
Cc1ccc2c(=O)c(C(=O)c3ccc(F)cc3)cn(CC(=O)NCc3ccccc3)c2n1	n	x	x	x	n
Cc1ccc(S(=O)(=O)N(C)C)cc1NC(=O)c1cc(C(C)(C)C)nn1Cc1ccccc1	n	n	n	n	n
Cc1cc(NC(=O)c2nn(C)c(C)c2Br)no1	n	n	n	n	n
CCN(CC)CCOc1nnc(-c2ccc(OC)cc2)c2ccccc12	n	n	n	n	n
O=C(CN1CCN(S(=O)(=O)c2ccc(Br)cc2)CC1)Nc1ccc(F)cc1F	n	n	n	n	n
COc1cccc(CNc2nc3ccccc3c3nc(-c4cccc(C)c4)nn23)c1	n	x	x	x	n
C=CCN(C(=O)CNC(=O)c1ccco1)C(C(=O)NC1CCCCC1)c1ccccc1F (stereo not given)	38.3	n	n	n	n
O=C(NCc1ccccc1)C1CCN(S(=O)(=O)c2ccc(N3CCCC3=O)cc2)CC1	n	n	n	n	n
CCC(C)Nc1nc2c(c(=O)n(C)c(=O)n2C)n1Cc1cccc(C)c1 (stereo not given)	n	n	n	n	n
COc1ccc(-c2cc3nc(C)cc(N4CC(C)CC(C)C4)n3n2)cc1 (stereo not given)	40.3	n	n	n	n
O=c1nc(Nc2ccc([N+](=O)[O-])cc2)[nH]c(=O)[nH]1	n	n	n	n	n
CCNc1nc(NCC)nc(N/N=C/c2ccc(O)c(O)c2)n1	n	n	44	n	n
COC(=O)C(CC(C)C)N1CCC(=O)c2ccccc2S1(=O)=O (stereo not given)	n	n	51.6	n	n
CN(C)CC(CCCCC(CN(C)C)C(=O)c1ccccc1)C(=O)c1ccccc1 (stereo not given)	n	n	n	n	n
